Results reported in PubChem BioAssay AID1063 (University of Pittsburgh Molecular Library Screening Center, 2008).
In all, about 200,000 compounds went through this assay and about 18,000 (9%) were called active. The sample as a whole holds a higher share of actives than the screen did. Values without a mark were called inactive. Rule as the data show it: active = inhibition above about 50%; inactive = the rest.

Assay: Leishmania major promastigote growth inhibition, primary screen (AID 1063);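 also: promastigotes grown with compound for 44 hours at 28 °C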
Conditions: Leishmania major promastigotes, resazurin fluorescence viability; at 10 µM; hits give high values

Structure (SMILES) | inhibition
COc1ccccc1N=Nc1c(O)[nH]c(=S)[nH]c1=O | -4.5%
CN(C)CC1CCCCC1OC(=O)c1ccc(Cl)c(Cl)c1 (centres undefined) | 56.1% (active)
CC[N+]1(C)CCCC(OC(=O)C(O)(c2ccccc2)c2ccccc2)C1 (centres undefined) | -2.17%
CN1CCN(c2cc(N3CCNCC3)ccc2[N+](=O)[O-])CC1 | 44%
O=C(COc1ccc2ccccc2c1)N1CCN(Cc2ccncc2)CC1 | 44.3%
N#Cc1ccc(Cn2cc(C(=O)c3ccco3)c3ccccc32)cc1 | 93.3% (active)
O=C(NCC(c1cccnc1)N1CCN(c2ccccc2)CC1)Oc1ccccc1 (centres undefined) | 86.7% (active)
CC1CCCCN1Cc1cccnc1 (centres undefined) | -6.9%
CN(C)/C=C(\C=[N+](C)C)c1[nH]ncc1[N+](=O)[O-] | -3.98%
COc1cc(Cn2c(N)c(C(=O)NCc3ccco3)c3nc4ccccc4nc32)cc(OC)c1OC | 100% (active)
CC(C)CN1CCN(Cc2ccccc2C(F)(F)F)CC1CCO (centres undefined) | 1.28%
O=C(COC(=O)c1ccccc1)Nc1ccc(Cl)cc1C(=O)c1ccccc1 | -3.5%
CN(C)c1nc(N(C)C)nc(N(C#N)CCCl)n1 | -4.48%
COc1ccc(CN2CCN(c3ccccc3F)CC2)c(OC)c1 | 9.36%
CN(C)C(=O)NC(O)C(Cl)(Cl)Cl (centres undefined) | -1.83%
O=C1/C(=C\c2ccc3c(c2)OCO3)N2CCC1CC2 | 4.04%
Cc1ccsc1C(=O)C1CCCN(Cc2ccc(O)cc2)C1 (centres undefined) | 83.9% (active)
OCC#CC[N+]1(CC#Cc2ccccc2)CCCC1 | -1.69%
Fc1ccc(N2CCN(Cc3ccc4c(c3)OCO4)CC2)cc1 | 44.5%
Cc1ccc(-c2nc3ccccc3c(=O)n2-c2ccc(Br)cn2)cc1 | 3.21%

Structure (SMILES) | inhibition
CC(C)c1ccc(OCC(=O)N2CCN(C)CC2)c(Br)c1 | 37.9%
COc1ccc(CN2C(=O)NC(=O)/C(=C\c3ccc(OC)c(OC)c3OC)C2=O)cc1 | -6.27%
CN(C)c1ccc(/C=C2\CC3C4CC=C5CC(O)CCC5(C)C4CCC3(C)C2=O)cc1 (centres undefined) | 37%
CCCOC(=O)C1C2c3ccccc3C(c3ccccc32)C1C(=O)O (centres undefined) | -5.51%
CCCn1c(C(=O)c2ccccc2OC)nc2ccccc21 | 15%
Nc1ccc(C(=O)N/N=C2/CN3CCC2CC3)cc1 | -7.96%
O=c1[nH]c(=S)n(C2CC2)c(O)c1/C=N/N1CCOCC1 | -5.26%
Cc1cc(C)cc(NC(=S)NC2CC3CCCC(C2)N3Cc2cccs2)c1 (centres undefined) | 87.3% (active)
CCc1nnc(NS(=O)(=O)c2ccc(N=Cc3c(O)n(-c4ccccc4)c(=O)[nH]c3=O)cc2)s1 | -1.81%
COC(=O)C(c1ccccc1)N1CCCCCC1 (centres undefined) | -3.28%
CC(c1ccccc1)(c1ccccc1)c1ccncc1 | 19.2%
CCNc1nc2[nH]c(=O)c3c(c2s1)OC(N)=C(C#N)C3c1cccs1 (centres undefined) | 56.6% (active)
CN1CCC(N(C)Cc2cccnc2)CC1 | -2.3%
O=C(Cc1ccccc1[N+](=O)[O-])N1CCN(Cc2ccc3c(c2)OCO3)CC1 | 48%
CC(C)N(CC#CCC1(O)c2ccccc2-c2ccccc21)C(C)C | 2.06%
O=C(Cn1c(=O)n(CC2CS2)c2ccccc21)N1CCCCC1 (centres undefined) | 2.59%
CCN(N=Nc1nonc1OC)c1nonc1OC | 0.16%
CN1C2C=C(N(C(=O)c3ccc(Cl)cc3)c3ccccc3)CC1CC2 (centres undefined) | -6.27%
COc1ccccc1N1CCN(C(CNC(=O)Oc2ccccc2)c2cccnc2)CC1 (centres undefined) | 90.8% (active)
